Measurements published in PubChem BioAssay.
Records with an inconclusive call do not appear. Active and inactive are the calls of the source.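 The calls were made as follows, unless noted: active = efflux inhibition above 0.42, the validation set average plus 4 SD; inconclusive = no clear call, values can overlap the other calls; inactive = the rest.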

Columns and labels:
[1] = yeast TOR pathway RPL19A-GFP modulators, primary screen, cell-based, S. cerevisiae, multiplex flow cytometry (AID 1862; in the data active = percent of DMSO control GFP below about 86%;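 also: lower values mimic rapamycin by blocking the RPL19A rise seen in DMSO cells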); details: S. cerevisiae RPL19A-GFP strain, flow cytometry fluorescence, 3 h; at 10 µM; stronger effect = lower value
[2] = modulators of MEP2-GFP levels in yeast, primary screen, S. cerevisiae, multiplex flow cytometry (AID 1867;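 active = GFP response, as percent of the DMSO control, above the screen-wide mean plus 3 SD, about 139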;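 also: median GFP channel fluorescence of barcode-gated MEP2-GFP cells measured by flow cytometry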); details: S. cerevisiae MEP2-GFP strain, 3 h, at 10 µM, stronger effect = higher value, 100% means same as DMSO wells
[3] = modulators of CIT2-GFP expression in yeast, primary screen, S. cerevisiae, GFP fusion, multiplex flow cytometry (AID 1870;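 active = percent response above a set limit, the screen-wide mean plus 3 SD, cut at about 130% in these data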;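 also: barcoded CIT2-GFP strain pooled with four other GFP strains with rapamycin as positive control; median GFP fluorescence per well over plate mean of DMSO wells so 100% = DMSO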); details: 3 h, at 10 µM, stronger effect = higher value
[4] = modulators of LAP4-GFP expression in yeast, primary screen, S. cerevisiae, multiplex flow cytometry (AID 1873;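 active = GFP signal, as percent of the solvent control, above the screen mean plus 3 SD, about 149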); details: 3 h, at 10 µM, stronger effect = higher value
[5] = modulators of AGP1-GFP expression in yeast TOR pathway, primary screen, cell-based, multiplex flow cytometry, S. cerevisiae (AID 1887;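 active = GFP signal above the screen-wide mean plus 3 SD, that is over about 124.5% of the solvent control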;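 also: AGP1-GFP fusion strain of S. cerevisiae within a five-strain barcoded multiplex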); details: 3 h, at 10 µM, stronger effect = higher value
[6] = RPL19A-GFP modulators, yeast TOR pathway, confirmation, cell-based, S. cerevisiae, flow cytometry, cherry picks, mother/daughter gates (AID 2270;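 active = GFP response below 50% of the DMSO control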); details: S. cerevisiae RPL19A-GFP strain, 3 h, at 10 µM, stronger effect = lower value, 100 = same GFP as DMSO wells
[7] = LAP4-GFP expression modulators in yeast, confirmation, cell-based, cherry picks, flow cytometry, mother/daughter gates (AID 2271;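 active = GFP response above 150% of the DMSO control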;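 also: ratio of sample to DMSO plate mean so 100% equals DMSO level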); details: S. cerevisiae LAP4-GFP strain, 3 h, at 10 µM, stronger effect = higher value, 100 means same as DMSO control
[8] = modulators of MEP2-GFP levels in yeast, confirmation, S. cerevisiae, flow cytometry GFP, cherry picks (AID 2272;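 active = GFP response above 150% of the DMSO control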;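 also: ratio of well signal to plate DMSO mean so 100% equals DMSO level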); details: S. cerevisiae MEP2-GFP strain, 3 h, at 10 µM, stronger effect = higher value
[9] = modulators of CIT2-GFP expression in yeast, confirmation, S. cerevisiae, GFP fusion, cherry picks, mother/daughter gates (AID 2274;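 active = GFP response above 150% of the DMSO level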); details: S. cerevisiae CIT2-GFP strain, flow cytometry, 3 h, at 10 µM, stronger effect = higher value
[10] = inhibitors of CD8+ T cell-vesicle binding, pilot screen, LFA-1/ICAM-1 modulator project, MLPCN validation set, flow cytometry (AID 2523;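 active = response below a set limit, under 55% cells CD8-positive and vesicle-bound, and CD8 cells' 90th-percentile brightness under 279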;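 as to vesicle binding response: mean PE anti-B7-1 fluorescence of CD8+ cells relative to row control; 100% = QL9-loaded vesicles with DMSO vehicle in the same plate row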); details: 2C mouse CD8+ T cells, at 7 µM, stronger effect = lower value; double positive events: measured here: CD8+/vesicle+ event percentage
[11] = biological target: Integrin beta-1 (Homo sapiens) + Integrin alpha-4 (Homo sapiens) (UniProt P13612+P05556); experiment: inhibition of HUTS-21 binding to VLA-4, pilot screen, VLA-4 allosteric modulator project, U937 cells, HUTS-21 mAb, flow cytometry, validation set (AID 2674;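 active = inhibition above 50%, about 3 SD of the validation set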;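 also: antibody binding induced by the VLA-4 ligand LDV present at three times its Kd; 0% = LDV ligand with antibody and no compound and 100% = antibody without LDV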); details: HUTS-21 LIBS mAb binding, at 6.7 µM, stronger effect = higher value, binding induced by LDV ligand
[12] = superoxide lowering in aged yeast cells, pilot screen, validation compound set (AID 2706;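 active = superoxide response below 65% of plate, a cut near 3 SD across the whole screen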;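 also: yeast exposed to compound for one week at 30 degrees C before staining; 100% = mean of all compound wells on the same plate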); details: S. cerevisiae aging, superoxide DHE fluorescence; at 10 µM; stronger effect = lower value
[13] = biological target: Beta-adrenergic receptor kinase 1 (Homo sapiens) (UniProt P25098); experiment: GRK2 binders displacing RNA aptamer, biochemical, validation, human GRK2, bead flow cytometry (AID 488806;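 active = aptamer binding inhibition above 30%, about 3 SD of noise from non-fluorescent compounds; inactive = inhibition at or below 30%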); details: bead-bound GRK2, FAM-aptamer displacement, at 10 µM, stronger effect = higher value
[14] = biological target: Beta-2 adrenergic receptor (Homo sapiens) (UniProt P07550); experiment: beta2AR agonists driving receptor internalization, pilot screen, cell-based, FAP fluorogen, flow cytometry, validation set (AID 504459;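 active = percent response above 42, roughly 3 SD of non-fluorescent test compounds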;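 also: agonist-driven loss of surface beta2AR via internalization measured by FAP dye flow cytometry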); details: Am2.2-beta2AR cells, FAP surface receptor flow cytometry; at 10 µM; stronger effect = higher value
[15] = biological target: AP-2 complex subunit beta (Homo sapiens) (UniProt P63010); experiment: inhibitors of arrestin peptide binding to AP2, pilot screen, biochemical, validation set, GST-AP2 beads, flow cytometry (AID 504541;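 active = inhibition above 54%, about 3 SD of non-fluorescent compounds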;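 also: AP2 carries R879A mutation and is captured from E. coli lysate; bead-bound FITC arrestin peptide fluorescence measuring arrestin peptide binding to AP2; 0% = DMSO wells and 100% = excess unlabeled arrestin peptide control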); details: FITC arrestin peptide, at 10 µM, stronger effect = higher value, AP2 beta2 appendage fragment, R879A mutant
[16] = yeast V-ATPase proton transport modulators, S. cerevisiae, pHLuorin, HTS validation (AID 504600; in the data active = response above about 15%;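 also: plate controls were DMSO for no effect and reference compound for full effect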); details: S. cerevisiae pHLuorin cytosolic pH, at 10 µM, stronger effect = higher value
[17] = test system: anti-desmoglein-3 scFv antibody binding to human DSG3; experiment: inhibitors of anti-DSG3 scFv binding to DSG3, pilot screen, biochemical, validation compound set, bead-based, flow cytometry (AID 588368;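 active = binding below the plate cutoff, the plate median minus 3 SD, with a reading above zero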;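 also: signal is the median channel fluorescence of bead-bound GFP antibody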); details: Protein G beads, DSG3-Fc, scFv-GFP binding, at 10 µM, stronger effect = lower value
[18] = inhibitors of fungal efflux pumps CDR1, CDR2, MDR1, pilot screen, validation compound set, multiplex, phenotypic (AID 588506);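 also: Nile Red retained in cells so higher fluorescence means more efflux inhibition; 0 = negative control wells and 1 = enniatin B 25 µM full block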; details: S. cerevisiae pump-expressing triplex, Nile Red efflux flow cytometry; at 10 µM; stronger effect = higher value; the pumps come from Candida albicans
[19] = biological target: ATP-binding cassette sub-family B member 6 (Homo sapiens) (UniProt Q9NP58); experiment: ABCB6 transporter inhibitors, pilot screen, K562-ABCB6 cells, flow cytometry, validation set (AID 588550;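 active = inhibition above the screen-wide mean plus 3 SD, about 51%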;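 also: 0% = DMSO wells and 100% = benzethonium chloride 70 µM positive control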); details: K562-ABCB6 porphyrin accumulation, 1 h, at 10 µM, stronger effect = higher value
[20] = promoters of myeloid differentiation in arrested cells, primary screen, cell-based, GFP/MAC1 double positive, flow cytometry, validation set (AID 588685;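 active = differentiation response of at least 50%, scaled between solvent and reference control, from cells with both markers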;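 also: compound exposure lasts four days before antibody staining and flow analysis; 0% = DMSO wells and 100% = 5 µM fulvestrant positive control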); details: ER-HoxA9 marrow cells, stronger effect = higher value, normalized: vehicle 0, fulvestrant 100
[21] = measured here: daughter cell gate
[22] = measured here: mother cell gate
[23] = measured here: daughter cell gate response
[24] = measured here: mother cell gate response

Sequence of AP-2 complex subunit beta (Homo sapiens) (P63010 whole entry, looked up, the tested form may be a part, one chain of several): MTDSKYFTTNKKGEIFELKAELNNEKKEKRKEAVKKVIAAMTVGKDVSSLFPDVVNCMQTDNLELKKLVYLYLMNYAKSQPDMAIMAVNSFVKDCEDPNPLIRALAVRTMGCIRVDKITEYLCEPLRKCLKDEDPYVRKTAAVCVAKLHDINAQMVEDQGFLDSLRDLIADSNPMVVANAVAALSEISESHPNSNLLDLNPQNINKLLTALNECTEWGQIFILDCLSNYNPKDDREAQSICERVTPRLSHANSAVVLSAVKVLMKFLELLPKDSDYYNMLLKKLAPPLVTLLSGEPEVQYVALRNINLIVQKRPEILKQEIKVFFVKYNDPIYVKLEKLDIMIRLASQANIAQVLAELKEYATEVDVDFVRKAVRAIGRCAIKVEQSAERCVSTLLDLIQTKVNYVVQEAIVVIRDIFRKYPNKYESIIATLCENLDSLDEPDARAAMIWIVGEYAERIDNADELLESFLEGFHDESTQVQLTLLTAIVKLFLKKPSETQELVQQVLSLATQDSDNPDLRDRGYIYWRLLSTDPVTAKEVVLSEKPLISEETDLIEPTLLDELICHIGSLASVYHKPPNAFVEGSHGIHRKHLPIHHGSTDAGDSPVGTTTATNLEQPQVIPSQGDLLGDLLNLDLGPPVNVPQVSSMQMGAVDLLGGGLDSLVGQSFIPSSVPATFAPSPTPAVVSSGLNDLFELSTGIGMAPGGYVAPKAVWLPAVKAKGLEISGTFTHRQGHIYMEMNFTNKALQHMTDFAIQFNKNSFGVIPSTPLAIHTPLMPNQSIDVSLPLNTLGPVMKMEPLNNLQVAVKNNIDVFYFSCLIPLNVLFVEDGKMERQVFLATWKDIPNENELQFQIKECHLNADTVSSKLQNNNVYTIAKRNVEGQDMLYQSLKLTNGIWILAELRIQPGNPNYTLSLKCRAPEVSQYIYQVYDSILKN
Sequence of Beta-adrenergic receptor kinase 1 (Homo sapiens) (P25098 whole entry, looked up): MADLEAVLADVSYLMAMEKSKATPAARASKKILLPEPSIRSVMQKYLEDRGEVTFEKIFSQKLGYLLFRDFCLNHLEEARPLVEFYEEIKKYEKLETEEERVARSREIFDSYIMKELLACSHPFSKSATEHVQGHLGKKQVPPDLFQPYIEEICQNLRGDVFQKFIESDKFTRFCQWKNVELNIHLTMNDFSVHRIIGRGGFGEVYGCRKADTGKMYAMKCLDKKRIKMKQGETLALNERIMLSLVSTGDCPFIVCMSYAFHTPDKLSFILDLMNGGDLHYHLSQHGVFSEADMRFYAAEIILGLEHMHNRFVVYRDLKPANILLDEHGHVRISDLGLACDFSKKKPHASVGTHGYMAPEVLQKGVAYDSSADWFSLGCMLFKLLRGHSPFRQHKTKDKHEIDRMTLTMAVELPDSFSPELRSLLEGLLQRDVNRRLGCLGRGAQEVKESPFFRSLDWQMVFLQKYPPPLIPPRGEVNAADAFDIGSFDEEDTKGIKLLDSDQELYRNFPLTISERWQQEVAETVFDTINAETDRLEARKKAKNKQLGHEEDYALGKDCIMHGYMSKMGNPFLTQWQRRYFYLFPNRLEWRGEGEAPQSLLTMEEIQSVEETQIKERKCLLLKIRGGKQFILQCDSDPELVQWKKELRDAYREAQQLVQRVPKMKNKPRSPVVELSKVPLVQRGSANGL
Sequence of Integrin beta-1 (Homo sapiens) + Integrin alpha-4 (Homo sapiens) (P05556 whole entry, looked up): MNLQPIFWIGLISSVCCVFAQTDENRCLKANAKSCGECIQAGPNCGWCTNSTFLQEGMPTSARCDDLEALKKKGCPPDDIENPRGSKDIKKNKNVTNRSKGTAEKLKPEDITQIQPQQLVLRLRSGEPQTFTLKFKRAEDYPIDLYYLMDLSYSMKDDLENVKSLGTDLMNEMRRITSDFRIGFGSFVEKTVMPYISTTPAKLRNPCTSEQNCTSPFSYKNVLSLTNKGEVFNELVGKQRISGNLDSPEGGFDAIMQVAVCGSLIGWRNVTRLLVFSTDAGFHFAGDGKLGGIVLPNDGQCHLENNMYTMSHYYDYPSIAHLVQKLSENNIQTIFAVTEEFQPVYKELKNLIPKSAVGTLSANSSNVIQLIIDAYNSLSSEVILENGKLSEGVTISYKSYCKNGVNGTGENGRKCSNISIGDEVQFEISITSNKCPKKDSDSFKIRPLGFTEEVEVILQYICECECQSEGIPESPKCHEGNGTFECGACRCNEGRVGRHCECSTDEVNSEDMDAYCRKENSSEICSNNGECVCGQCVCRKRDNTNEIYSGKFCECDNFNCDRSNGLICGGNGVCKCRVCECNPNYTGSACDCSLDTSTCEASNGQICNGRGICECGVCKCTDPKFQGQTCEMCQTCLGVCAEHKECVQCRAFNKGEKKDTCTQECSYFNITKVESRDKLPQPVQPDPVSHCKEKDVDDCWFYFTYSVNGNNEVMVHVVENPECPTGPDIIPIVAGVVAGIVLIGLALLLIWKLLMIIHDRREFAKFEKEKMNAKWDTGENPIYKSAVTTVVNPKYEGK
Sequence of Integrin beta-1 (Homo sapiens) + Integrin alpha-4 (Homo sapiens) (P13612 whole entry, looked up): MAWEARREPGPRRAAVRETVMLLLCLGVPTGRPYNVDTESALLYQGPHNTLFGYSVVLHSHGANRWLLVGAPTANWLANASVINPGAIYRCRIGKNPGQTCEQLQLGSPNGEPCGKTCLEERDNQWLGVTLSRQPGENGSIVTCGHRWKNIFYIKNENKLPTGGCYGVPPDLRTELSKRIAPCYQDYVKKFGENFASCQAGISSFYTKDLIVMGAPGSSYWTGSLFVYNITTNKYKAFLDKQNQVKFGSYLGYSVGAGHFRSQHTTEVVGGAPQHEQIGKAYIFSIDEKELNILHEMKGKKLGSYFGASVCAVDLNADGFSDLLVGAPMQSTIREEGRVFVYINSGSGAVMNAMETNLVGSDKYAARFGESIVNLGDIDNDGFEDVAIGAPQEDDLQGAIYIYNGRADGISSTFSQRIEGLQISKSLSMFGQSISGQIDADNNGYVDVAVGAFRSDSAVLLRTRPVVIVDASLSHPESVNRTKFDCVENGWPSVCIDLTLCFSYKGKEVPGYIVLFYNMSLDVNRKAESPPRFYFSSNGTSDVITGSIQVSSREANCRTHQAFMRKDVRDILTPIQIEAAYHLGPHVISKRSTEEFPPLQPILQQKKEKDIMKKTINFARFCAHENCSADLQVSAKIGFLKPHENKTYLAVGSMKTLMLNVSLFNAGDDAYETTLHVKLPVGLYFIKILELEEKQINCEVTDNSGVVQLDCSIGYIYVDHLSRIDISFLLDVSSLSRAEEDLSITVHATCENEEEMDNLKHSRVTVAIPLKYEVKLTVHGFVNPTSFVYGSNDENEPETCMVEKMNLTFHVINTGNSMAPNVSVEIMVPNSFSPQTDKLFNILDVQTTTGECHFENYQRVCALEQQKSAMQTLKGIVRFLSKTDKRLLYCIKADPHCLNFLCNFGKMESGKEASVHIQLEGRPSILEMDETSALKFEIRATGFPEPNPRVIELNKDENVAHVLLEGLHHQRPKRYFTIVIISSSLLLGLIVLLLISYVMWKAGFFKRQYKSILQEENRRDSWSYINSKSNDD
Sequence of ATP-binding cassette sub-family B member 6 (Homo sapiens) (Q9NP58 whole entry, looked up): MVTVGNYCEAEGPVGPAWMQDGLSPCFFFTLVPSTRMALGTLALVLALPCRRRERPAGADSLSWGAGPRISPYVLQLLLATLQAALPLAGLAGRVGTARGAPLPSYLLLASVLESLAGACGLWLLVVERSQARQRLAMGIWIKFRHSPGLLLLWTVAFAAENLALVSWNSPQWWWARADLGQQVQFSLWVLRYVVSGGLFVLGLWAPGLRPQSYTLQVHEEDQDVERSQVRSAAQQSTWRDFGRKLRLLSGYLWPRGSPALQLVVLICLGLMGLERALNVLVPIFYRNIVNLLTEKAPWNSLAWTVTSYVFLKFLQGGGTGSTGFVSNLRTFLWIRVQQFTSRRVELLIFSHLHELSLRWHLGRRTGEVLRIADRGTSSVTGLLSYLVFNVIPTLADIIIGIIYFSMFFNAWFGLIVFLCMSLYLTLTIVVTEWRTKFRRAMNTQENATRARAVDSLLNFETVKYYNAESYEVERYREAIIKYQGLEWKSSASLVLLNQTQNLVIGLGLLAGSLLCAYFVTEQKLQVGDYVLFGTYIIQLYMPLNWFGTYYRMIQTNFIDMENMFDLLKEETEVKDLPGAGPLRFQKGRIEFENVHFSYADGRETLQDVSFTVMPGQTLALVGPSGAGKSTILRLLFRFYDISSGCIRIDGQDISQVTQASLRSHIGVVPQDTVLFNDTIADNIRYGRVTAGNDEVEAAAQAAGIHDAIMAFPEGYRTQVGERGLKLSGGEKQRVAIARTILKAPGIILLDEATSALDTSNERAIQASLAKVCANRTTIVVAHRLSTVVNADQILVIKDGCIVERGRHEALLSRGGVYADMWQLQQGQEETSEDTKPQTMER
Sequence of Beta-2 adrenergic receptor (Homo sapiens) (P07550 whole entry, looked up): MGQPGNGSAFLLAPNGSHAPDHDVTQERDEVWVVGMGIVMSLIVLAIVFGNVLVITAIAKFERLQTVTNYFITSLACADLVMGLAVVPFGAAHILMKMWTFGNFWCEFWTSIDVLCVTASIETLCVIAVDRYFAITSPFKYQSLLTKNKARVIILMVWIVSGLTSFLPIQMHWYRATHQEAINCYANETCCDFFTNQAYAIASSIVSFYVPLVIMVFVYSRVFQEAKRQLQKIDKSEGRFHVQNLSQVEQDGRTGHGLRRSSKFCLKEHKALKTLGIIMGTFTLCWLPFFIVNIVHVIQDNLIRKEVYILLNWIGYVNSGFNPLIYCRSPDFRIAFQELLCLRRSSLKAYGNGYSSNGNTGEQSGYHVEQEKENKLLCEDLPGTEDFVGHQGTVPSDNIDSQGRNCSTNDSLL

N#C/C(C(N)=O)=c1/ccc2c(c1)N1C3=C(CCCC3)CC3CCCCC31N=2 (configuration not stated)
active: GFP response vs DMSO [4] 170%
89.3%: GFP response, % of DMSO [9, 22]
88.8%: GFP response vs DMSO [6, 21]
85.2%: GFP response, % of DMSO [9, 21]
93.3%: GFP response vs DMSO [6, 22]
59.5%: double positive events [10]
115%: GFP response relative to DMSO [7, 23]
inactive: percent of DMSO control GFP [1] 104% | GFP response vs DMSO [2] 113% | percent response of DMSO control [3] 94.5% | GFP response, % of DMSO [5] 105% | GFP response vs DMSO [6] 92.7% | GFP response relative to DMSO [7] 118% | GFP response vs DMSO [8] 101% | GFP response, % of DMSO [9] 88.9% | vesicle binding response [10] 108% | inhibition [11] -74.8% | superoxide response (% of plate) [12] 92.3% | aptamer binding inhibition [13] -5% | response [14] 5.12% | inhibition [15] 46.9% | response [16] -2.62% | binding (% of control) [17] 98.3% | efflux inhibition (fraction of control) [18] 0.37 | inhibition [19] -58% | differentiation response [20] -16.3%
123%: GFP response relative to DMSO [7, 24]

C[C@H]1C[C@@H]2[C@H]([C@@H](O)C[C@@]3(C)[C@H]2CC[C@]3(O)C(=O)CO)[C@@]2(C)C=CC(=O)C=C12
102%: GFP response relative to DMSO [7, 23]
77.3%: double positive events [10]
99.1%: GFP response, % of DMSO [9, 21]
98.5%: GFP response, % of DMSO [9, 22]
96.6%: GFP response vs DMSO [6, 21] | GFP response vs DMSO [6, 22]
99.3%: GFP response relative to DMSO [7, 24]
active: percent of DMSO control GFP [1] 85.8% | GFP response vs DMSO [2] 145%
inactive: percent response of DMSO control [3] 93.9% | GFP response vs DMSO [4] 80.3% | GFP response, % of DMSO [5] 83.6% | GFP response vs DMSO [6] 96.6% | GFP response relative to DMSO [7] 103% | GFP response vs DMSO [8] 105% | GFP response, % of DMSO [9] 99.7% | vesicle binding response [10] 227% | inhibition [11] 10.3% | superoxide response (% of plate) [12] 88.9% | aptamer binding inhibition [13] 7% | response [14] 1.51% | inhibition [15] 2.63% | response [16] 0.24% | binding (% of control) [17] 99.2% | efflux inhibition (fraction of control) [18] -0.38 | inhibition [19] 13% | differentiation response [20] 0%

C#C[C@]1(O)CC[C@H]2[C@@H]3CCC4=CC(=O)CC[C@@H]4[C@H]3CC[C@@]21CC
99.7%: GFP response, % of DMSO [9, 21]
101%: GFP response vs DMSO [6, 22]
62.5%: double positive events [10]
102%: GFP response relative to DMSO [7, 23] | GFP response, % of DMSO [9, 22]
98.7%: GFP response vs DMSO [6, 21]
103%: GFP response relative to DMSO [7, 24]
inactive: percent of DMSO control GFP [1] 96.3% | GFP response vs DMSO [2] 96.6% | percent response of DMSO control [3] 97.7% | GFP response vs DMSO [4] 107% | GFP response, % of DMSO [5] 103% | GFP response vs DMSO [6] 101% | GFP response relative to DMSO [7] 101% | GFP response vs DMSO [8] 95.7% | GFP response, % of DMSO [9] 102% | vesicle binding response [10] 142% | inhibition [11] 15.1% | superoxide response (% of plate) [12] 92.6% | aptamer binding inhibition [13] 8% | response [14] -17.9% | inhibition [15] -1.43% | response [16] 1.52% | binding (% of control) [17] 98% | efflux inhibition (fraction of control) [18] -0.04 | inhibition [19] 7% | differentiation response [20] 2.89%

C[C@]12CC[C@@H]3c4ccc(O)cc4C(=O)C[C@H]3[C@@H]1CC[C@@H]2O
92.1%: GFP response relative to DMSO [7, 24]
active: GFP response vs DMSO [2] 148% | vesicle binding response [10] 60.7%
39.3%: double positive events [10]
95.6%: GFP response vs DMSO [6, 21] | GFP response relative to DMSO [7, 23]
98.5%: GFP response vs DMSO [6, 22]
113%: GFP response, % of DMSO [9, 22]
inactive: percent of DMSO control GFP [1] 98.3% | percent response of DMSO control [3] 116% | GFP response vs DMSO [4] 88% | GFP response, % of DMSO [5] 97.5% | GFP response vs DMSO [6] 97.4% | GFP response relative to DMSO [7] 90.2% | GFP response vs DMSO [8] 95.7% | GFP response, % of DMSO [9] 111% | inhibition [11] -0.33% | superoxide response (% of plate) [12] 104% | aptamer binding inhibition [13] 1% | response [14] -10.5% | inhibition [15] 44.1% | response [16] -4.63% | binding (% of control) [17] 91.9% | efflux inhibition (fraction of control) [18] 0.37 | inhibition [19] 0% | differentiation response [20] 0.82%
108%: GFP response, % of DMSO [9, 21]

COc1ccc(-c2[nH]ncc2CN(CCO)Cc2cccs2)c(F)c1
99.7%: GFP response, % of DMSO [9, 22]
inactive: percent of DMSO control GFP [1] 102% | GFP response vs DMSO [2] 105% | percent response of DMSO control [3] 104% | GFP response vs DMSO [4] 99.1% | GFP response, % of DMSO [5] 105% | GFP response vs DMSO [6] 96.8% | GFP response relative to DMSO [7] 94.1% | GFP response vs DMSO [8] 100% | GFP response, % of DMSO [9] 99.7% | vesicle binding response [10] 142% | inhibition [11] 5.61% | superoxide response (% of plate) [12] 92.5% | aptamer binding inhibition [13] 5% | response [14] -21% | inhibition [15] 53.1% | response [16] -4.99% | binding (% of control) [17] 99.8% | efflux inhibition (fraction of control) [18] 0.08 | inhibition [19] -5% | differentiation response [20] -0.18%
62.7%: double positive events [10]
94%: GFP response relative to DMSO [7, 24]
98.4%: GFP response vs DMSO [6, 22]
94.4%: GFP response relative to DMSO [7, 23]
97.4%: GFP response vs DMSO [6, 21]
103%: GFP response, % of DMSO [9, 21]

O=C(NCCN1CCN(c2ccccc2)CC1)c1cccc(Br)c1
41.8%: double positive events [10]
96.5%: GFP response relative to DMSO [7, 24]
97.4%: GFP response vs DMSO [6, 22]
101%: GFP response relative to DMSO [7, 23] | GFP response, % of DMSO [9, 22]
inactive: percent of DMSO control GFP [1] 91.3% | percent response of DMSO control [3] 107% | GFP response vs DMSO [4] 88.6% | GFP response, % of DMSO [5] 91.5% | GFP response vs DMSO [6] 97% | GFP response relative to DMSO [7] 97.7% | GFP response vs DMSO [8] 102% | GFP response, % of DMSO [9] 102% | inhibition [11] 17.1% | superoxide response (% of plate) [12] 104% | aptamer binding inhibition [13] 0% | response [14] -3.55% | inhibition [15] 13.8% | response [16] -7.18% | binding (% of control) [17] 103% | efflux inhibition (fraction of control) [18] 0.05 | inhibition [19] 6% | differentiation response [20] 11.5%
100%: GFP response, % of DMSO [9, 21]
98%: GFP response vs DMSO [6, 21]
active: GFP response vs DMSO [2] 158% | vesicle binding response [10] 59.1%
